# Data reported in PubChem BioAssay.
# Inconclusive results are not listed. Calls of active or inactive are those of the source.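 The calls were made as follows, unless noted: active = inhibition above 54%, about 3 SD of non-fluorescent compounds; inactive = the rest.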
# Assays:
# [1] = yeast TOR pathway RPL19A-GFP modulators, primary screen, cell-based, S. cerevisiae, multiplex flow cytometry (AID 1862; in the data active = percent of DMSO control GFP below about 86%;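 also: lower values mimic rapamycin by blocking the RPL19A rise seen in DMSO cells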); conditions: S. cerevisiae RPL19A-GFP strain, flow cytometry fluorescence, 3 h; at 10 µM; stronger effect = lower value
# [2] = modulators of MEP2-GFP levels in yeast, primary screen, S. cerevisiae, multiplex flow cytometry (AID 1867;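 active = GFP response, as percent of the DMSO control, above the screen-wide mean plus 3 SD, about 139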;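 also: median GFP channel fluorescence of barcode-gated MEP2-GFP cells measured by flow cytometry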); conditions: S. cerevisiae MEP2-GFP strain, 3 h, at 10 µM, stronger effect = higher value, 100% means same as DMSO wells
# [3] = modulators of CIT2-GFP expression in yeast, primary screen, S. cerevisiae, GFP fusion, multiplex flow cytometry (AID 1870;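 active = percent response above a set limit, the screen-wide mean plus 3 SD, cut at about 130% in these data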;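 also: barcoded CIT2-GFP strain pooled with four other GFP strains with rapamycin as positive control; median GFP fluorescence per well over plate mean of DMSO wells so 100% = DMSO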); conditions: 3 h, at 10 µM, stronger effect = higher value
# [4] = modulators of LAP4-GFP expression in yeast, primary screen, S. cerevisiae, multiplex flow cytometry (AID 1873;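 active = GFP signal, as percent of the solvent control, above the screen mean plus 3 SD, about 149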); conditions: 3 h, at 10 µM, stronger effect = higher value
# [5] = modulators of AGP1-GFP expression in yeast TOR pathway, primary screen, cell-based, multiplex flow cytometry, S. cerevisiae (AID 1887;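 active = GFP signal above the screen-wide mean plus 3 SD, that is over about 124.5% of the solvent control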;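 also: AGP1-GFP fusion strain of S. cerevisiae within a five-strain barcoded multiplex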); conditions: 3 h, at 10 µM, stronger effect = higher value
# [6] = inhibitors of CD8+ T cell-vesicle binding, pilot screen, LFA-1/ICAM-1 modulator project, MLPCN validation set, flow cytometry (AID 2523;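 active = response below a set limit, under 55% cells CD8-positive and vesicle-bound, and CD8 cells' 90th-percentile brightness under 279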;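 as to vesicle binding response: mean PE anti-B7-1 fluorescence of CD8+ cells relative to row control; 100% = QL9-loaded vesicles with DMSO vehicle in the same plate row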); conditions: 2C mouse CD8+ T cells, at 7 µM, stronger effect = lower value; double positive events: measured here: CD8+/vesicle+ event percentage
# [7] = target: Integrin beta-1 (Homo sapiens) + Integrin alpha-4 (Homo sapiens) (UniProt P13612+P05556); experiment: inhibition of HUTS-21 binding to VLA-4, pilot screen, VLA-4 allosteric modulator project, U937 cells, HUTS-21 mAb, flow cytometry, validation set (AID 2674;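 active = inhibition above 50%, about 3 SD of the validation set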;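 also: antibody binding induced by the VLA-4 ligand LDV present at three times its Kd; 0% = LDV ligand with antibody and no compound and 100% = antibody without LDV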); conditions: HUTS-21 LIBS mAb binding, at 6.7 µM, stronger effect = higher value, binding induced by LDV ligand
# [8] = superoxide lowering in aged yeast cells, pilot screen, validation compound set (AID 2706;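 active = superoxide response below 65% of plate, a cut near 3 SD across the whole screen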;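 also: yeast exposed to compound for one week at 30 degrees C before staining; 100% = mean of all compound wells on the same plate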); conditions: S. cerevisiae aging, superoxide DHE fluorescence; at 10 µM; stronger effect = lower value
# [9] = target: Beta-adrenergic receptor kinase 1 (Homo sapiens) (UniProt P25098); experiment: GRK2 binders displacing RNA aptamer, biochemical, validation, human GRK2, bead flow cytometry (AID 488806;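 active = aptamer binding inhibition above 30%, about 3 SD of noise from non-fluorescent compounds; inactive = inhibition at or below 30%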); conditions: bead-bound GRK2, FAM-aptamer displacement, at 10 µM, stronger effect = higher value
# [10] = target: Beta-2 adrenergic receptor (Homo sapiens) (UniProt P07550); experiment: beta2AR agonists driving receptor internalization, pilot screen, cell-based, FAP fluorogen, flow cytometry, validation set (AID 504459;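 active = percent response above 42, roughly 3 SD of non-fluorescent test compounds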;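 also: agonist-driven loss of surface beta2AR via internalization measured by FAP dye flow cytometry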); conditions: Am2.2-beta2AR cells, FAP surface receptor flow cytometry; at 10 µM; stronger effect = higher value
# [11] = target: AP-2 complex subunit beta (Homo sapiens) (UniProt P63010); experiment: inhibitors of arrestin peptide binding to AP2, pilot screen, biochemical, validation set, GST-AP2 beads, flow cytometry (AID 504541); conditions: FITC arrestin peptide, at 10 µM, stronger effect = higher value, AP2 beta2 appendage fragment, R879A mutant;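 also: AP2 carries R879A mutation and is captured from E. coli lysate; bead-bound FITC arrestin peptide fluorescence measuring arrestin peptide binding to AP2; 0% = DMSO wells and 100% = excess unlabeled arrestin peptide control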
# [12] = yeast V-ATPase proton transport modulators, S. cerevisiae, pHLuorin, HTS validation (AID 504600; in the data active = response above about 15%;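 also: plate controls were DMSO for no effect and reference compound for full effect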); conditions: S. cerevisiae pHLuorin cytosolic pH, at 10 µM, stronger effect = higher value
# [13] = system: anti-desmoglein-3 scFv antibody binding to human DSG3; experiment: inhibitors of anti-DSG3 scFv binding to DSG3, pilot screen, biochemical, validation compound set, bead-based, flow cytometry (AID 588368;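 active = binding below the plate cutoff, the plate median minus 3 SD, with a reading above zero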;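 also: signal is the median channel fluorescence of bead-bound GFP antibody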); conditions: Protein G beads, DSG3-Fc, scFv-GFP binding, at 10 µM, stronger effect = lower value
# [14] = inhibitors of fungal efflux pumps CDR1, CDR2, MDR1, pilot screen, validation compound set, multiplex, phenotypic (AID 588506;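 active = efflux inhibition above 0.42, the validation set average plus 4 SD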;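 also: Nile Red retained in cells so higher fluorescence means more efflux inhibition; 0 = negative control wells and 1 = enniatin B 25 µM full block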); conditions: S. cerevisiae pump-expressing triplex, Nile Red efflux flow cytometry; at 10 µM; stronger effect = higher value; the pumps come from Candida albicans
# [15] = target: ATP-binding cassette sub-family B member 6 (Homo sapiens) (UniProt Q9NP58); experiment: ABCB6 transporter inhibitors, pilot screen, K562-ABCB6 cells, flow cytometry, validation set (AID 588550;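 active = inhibition above the screen-wide mean plus 3 SD, about 51%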;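 also: 0% = DMSO wells and 100% = benzethonium chloride 70 µM positive control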); conditions: K562-ABCB6 porphyrin accumulation, 1 h, at 10 µM, stronger effect = higher value
# [16] = promoters of myeloid differentiation in arrested cells, primary screen, cell-based, GFP/MAC1 double positive, flow cytometry, validation set (AID 588685;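 active = differentiation response of at least 50%, scaled between solvent and reference control, from cells with both markers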;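 also: compound exposure lasts four days before antibody staining and flow analysis; 0% = DMSO wells and 100% = 5 µM fulvestrant positive control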); conditions: ER-HoxA9 marrow cells, stronger effect = higher value, normalized: vehicle 0, fulvestrant 100
# Sequence of Beta-adrenergic receptor kinase 1 (Homo sapiens) (P25098 whole entry, looked up): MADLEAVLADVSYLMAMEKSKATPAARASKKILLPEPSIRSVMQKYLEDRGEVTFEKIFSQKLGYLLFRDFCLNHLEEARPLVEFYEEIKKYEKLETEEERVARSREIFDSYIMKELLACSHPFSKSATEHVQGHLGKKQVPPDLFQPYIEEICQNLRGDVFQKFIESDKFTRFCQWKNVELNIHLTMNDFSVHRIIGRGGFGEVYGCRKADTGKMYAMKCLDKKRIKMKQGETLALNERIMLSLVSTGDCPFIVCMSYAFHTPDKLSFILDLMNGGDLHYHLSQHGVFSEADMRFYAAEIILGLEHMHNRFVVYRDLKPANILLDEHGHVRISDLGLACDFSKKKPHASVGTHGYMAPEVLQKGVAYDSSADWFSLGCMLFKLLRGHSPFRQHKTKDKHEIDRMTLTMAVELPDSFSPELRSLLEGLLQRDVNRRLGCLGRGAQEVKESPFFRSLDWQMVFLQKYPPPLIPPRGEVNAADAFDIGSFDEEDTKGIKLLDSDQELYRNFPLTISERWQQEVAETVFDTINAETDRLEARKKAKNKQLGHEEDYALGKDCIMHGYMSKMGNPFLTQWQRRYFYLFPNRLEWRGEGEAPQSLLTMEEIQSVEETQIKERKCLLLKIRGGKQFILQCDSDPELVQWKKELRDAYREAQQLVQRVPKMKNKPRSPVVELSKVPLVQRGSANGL
# Sequence of Beta-2 adrenergic receptor (Homo sapiens) (P07550 whole entry, looked up, the tested form may be a part): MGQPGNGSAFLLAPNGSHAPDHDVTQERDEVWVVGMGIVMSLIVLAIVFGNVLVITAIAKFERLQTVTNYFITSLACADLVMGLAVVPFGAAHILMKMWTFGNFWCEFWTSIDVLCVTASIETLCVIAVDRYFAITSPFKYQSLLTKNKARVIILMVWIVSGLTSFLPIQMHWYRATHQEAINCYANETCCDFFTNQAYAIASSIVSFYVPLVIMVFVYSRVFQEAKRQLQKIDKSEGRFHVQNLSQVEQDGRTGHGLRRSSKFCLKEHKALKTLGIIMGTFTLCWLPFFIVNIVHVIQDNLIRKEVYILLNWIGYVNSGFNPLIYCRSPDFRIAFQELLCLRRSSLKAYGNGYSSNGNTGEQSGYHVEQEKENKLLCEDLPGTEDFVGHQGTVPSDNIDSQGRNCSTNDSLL
# Sequence of Integrin beta-1 (Homo sapiens) + Integrin alpha-4 (Homo sapiens) (P05556 whole entry, looked up): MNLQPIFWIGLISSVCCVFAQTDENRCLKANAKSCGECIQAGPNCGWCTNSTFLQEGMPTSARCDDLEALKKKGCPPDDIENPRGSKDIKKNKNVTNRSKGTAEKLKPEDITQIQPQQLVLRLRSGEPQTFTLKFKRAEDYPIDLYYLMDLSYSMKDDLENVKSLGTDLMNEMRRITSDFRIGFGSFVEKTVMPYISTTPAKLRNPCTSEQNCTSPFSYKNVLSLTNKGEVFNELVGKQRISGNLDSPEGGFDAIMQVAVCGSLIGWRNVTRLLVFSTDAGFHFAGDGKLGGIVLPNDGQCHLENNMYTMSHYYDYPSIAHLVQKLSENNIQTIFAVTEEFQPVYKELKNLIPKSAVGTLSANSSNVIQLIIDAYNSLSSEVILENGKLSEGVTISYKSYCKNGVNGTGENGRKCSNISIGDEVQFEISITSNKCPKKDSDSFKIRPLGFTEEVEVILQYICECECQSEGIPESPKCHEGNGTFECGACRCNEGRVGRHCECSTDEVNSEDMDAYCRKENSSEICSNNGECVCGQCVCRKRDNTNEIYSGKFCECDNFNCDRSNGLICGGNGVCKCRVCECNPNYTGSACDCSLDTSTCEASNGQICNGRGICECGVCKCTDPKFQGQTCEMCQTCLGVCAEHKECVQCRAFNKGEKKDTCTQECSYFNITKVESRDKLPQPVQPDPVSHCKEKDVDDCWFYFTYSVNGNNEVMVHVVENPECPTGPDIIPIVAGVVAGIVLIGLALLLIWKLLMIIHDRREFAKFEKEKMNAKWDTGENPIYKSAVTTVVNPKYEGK
# Sequence of Integrin beta-1 (Homo sapiens) + Integrin alpha-4 (Homo sapiens) (P13612 whole entry, looked up): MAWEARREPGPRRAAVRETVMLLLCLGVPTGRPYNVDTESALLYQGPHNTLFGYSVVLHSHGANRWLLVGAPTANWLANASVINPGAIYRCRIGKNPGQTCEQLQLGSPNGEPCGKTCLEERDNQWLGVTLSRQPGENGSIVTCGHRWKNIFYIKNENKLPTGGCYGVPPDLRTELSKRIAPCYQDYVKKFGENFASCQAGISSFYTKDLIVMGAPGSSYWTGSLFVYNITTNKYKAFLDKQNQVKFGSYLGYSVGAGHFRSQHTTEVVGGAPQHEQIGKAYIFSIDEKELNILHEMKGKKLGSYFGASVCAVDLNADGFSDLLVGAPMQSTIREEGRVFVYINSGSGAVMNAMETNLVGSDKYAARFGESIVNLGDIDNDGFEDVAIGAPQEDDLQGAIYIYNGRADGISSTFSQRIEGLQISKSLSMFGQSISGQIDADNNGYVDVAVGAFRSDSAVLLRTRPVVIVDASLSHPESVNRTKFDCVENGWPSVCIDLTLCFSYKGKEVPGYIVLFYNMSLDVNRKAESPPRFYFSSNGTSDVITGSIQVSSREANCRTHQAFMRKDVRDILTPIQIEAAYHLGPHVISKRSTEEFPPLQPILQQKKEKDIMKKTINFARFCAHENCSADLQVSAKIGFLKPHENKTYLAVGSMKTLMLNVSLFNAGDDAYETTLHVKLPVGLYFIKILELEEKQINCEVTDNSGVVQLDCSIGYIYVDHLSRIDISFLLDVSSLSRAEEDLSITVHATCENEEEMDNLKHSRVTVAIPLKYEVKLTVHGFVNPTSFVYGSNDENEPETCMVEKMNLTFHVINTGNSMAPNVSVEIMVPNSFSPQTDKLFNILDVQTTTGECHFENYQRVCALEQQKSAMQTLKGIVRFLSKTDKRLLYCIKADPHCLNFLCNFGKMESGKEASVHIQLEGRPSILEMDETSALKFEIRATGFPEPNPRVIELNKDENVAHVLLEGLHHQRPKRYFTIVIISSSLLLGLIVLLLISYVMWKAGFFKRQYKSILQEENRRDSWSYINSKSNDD
# Sequence of AP-2 complex subunit beta (Homo sapiens) (P63010 whole entry, looked up, the tested form may be a part, one chain of several): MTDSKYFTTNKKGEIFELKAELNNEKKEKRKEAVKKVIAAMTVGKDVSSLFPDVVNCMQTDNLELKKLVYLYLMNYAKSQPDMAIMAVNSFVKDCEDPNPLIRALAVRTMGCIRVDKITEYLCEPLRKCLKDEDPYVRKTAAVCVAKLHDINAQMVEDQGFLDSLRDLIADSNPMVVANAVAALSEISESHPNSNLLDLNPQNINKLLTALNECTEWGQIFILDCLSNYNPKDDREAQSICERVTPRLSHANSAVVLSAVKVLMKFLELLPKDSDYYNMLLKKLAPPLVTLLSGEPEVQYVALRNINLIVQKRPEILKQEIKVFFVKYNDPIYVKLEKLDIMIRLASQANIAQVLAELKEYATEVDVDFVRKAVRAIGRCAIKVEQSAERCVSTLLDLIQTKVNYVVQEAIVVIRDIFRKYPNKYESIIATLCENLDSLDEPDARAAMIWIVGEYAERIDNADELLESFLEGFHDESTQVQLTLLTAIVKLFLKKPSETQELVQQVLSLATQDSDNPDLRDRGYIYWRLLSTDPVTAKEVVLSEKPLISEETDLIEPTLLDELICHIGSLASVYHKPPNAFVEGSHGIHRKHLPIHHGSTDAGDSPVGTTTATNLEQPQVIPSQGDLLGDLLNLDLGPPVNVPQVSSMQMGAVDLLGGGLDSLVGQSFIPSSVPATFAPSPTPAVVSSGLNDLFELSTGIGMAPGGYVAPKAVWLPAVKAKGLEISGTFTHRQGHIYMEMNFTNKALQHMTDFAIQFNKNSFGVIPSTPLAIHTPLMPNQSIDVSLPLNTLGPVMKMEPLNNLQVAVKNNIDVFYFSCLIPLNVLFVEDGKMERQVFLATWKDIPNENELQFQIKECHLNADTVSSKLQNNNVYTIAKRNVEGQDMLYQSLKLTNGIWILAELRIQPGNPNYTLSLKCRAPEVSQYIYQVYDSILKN
# Sequence of ATP-binding cassette sub-family B member 6 (Homo sapiens) (Q9NP58 whole entry, looked up): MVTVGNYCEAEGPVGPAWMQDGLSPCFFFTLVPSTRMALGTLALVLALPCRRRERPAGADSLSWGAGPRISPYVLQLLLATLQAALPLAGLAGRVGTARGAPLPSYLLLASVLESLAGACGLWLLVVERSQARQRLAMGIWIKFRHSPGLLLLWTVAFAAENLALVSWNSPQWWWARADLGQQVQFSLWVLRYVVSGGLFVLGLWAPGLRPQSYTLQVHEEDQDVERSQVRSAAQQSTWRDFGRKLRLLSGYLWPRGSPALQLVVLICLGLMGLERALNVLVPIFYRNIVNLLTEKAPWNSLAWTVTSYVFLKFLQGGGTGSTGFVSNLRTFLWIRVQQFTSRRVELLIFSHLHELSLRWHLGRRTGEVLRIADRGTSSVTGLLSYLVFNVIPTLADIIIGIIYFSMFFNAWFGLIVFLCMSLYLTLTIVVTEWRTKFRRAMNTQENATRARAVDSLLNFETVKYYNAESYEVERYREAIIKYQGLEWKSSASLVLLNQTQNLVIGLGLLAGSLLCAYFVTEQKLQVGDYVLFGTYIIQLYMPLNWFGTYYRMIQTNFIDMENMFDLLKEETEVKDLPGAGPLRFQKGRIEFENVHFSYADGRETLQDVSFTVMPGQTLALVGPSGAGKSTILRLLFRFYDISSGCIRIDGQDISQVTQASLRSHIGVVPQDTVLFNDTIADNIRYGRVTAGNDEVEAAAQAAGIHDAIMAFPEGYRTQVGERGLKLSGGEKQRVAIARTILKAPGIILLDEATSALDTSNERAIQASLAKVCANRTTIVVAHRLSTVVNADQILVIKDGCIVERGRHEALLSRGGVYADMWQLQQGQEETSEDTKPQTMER
Structure (SMILES),percent of DMSO control GFP [1],GFP response vs DMSO [2],percent response of DMSO control [3],GFP response vs DMSO [4],"GFP response, % of DMSO [5]",double positive events [6],vesicle binding response [6],inhibition [7],superoxide response (% of plate) [8],aptamer binding inhibition [9],response [10],inhibition [11],response [12],binding (% of control) [13],efflux inhibition (fraction of control) [14],inhibition [15],differentiation response [16]
Cc1ncoc1C(=O)N1CCCC(C(=O)c2ccc(-c3ccccc3)c(F)c2)C1 (stereo not drawn),102% (inactive),121% (inactive),112% (inactive),76.5% (inactive),94% (inactive),49.9%,220% (inactive),-3.24% (inactive),110% (inactive),8% (inactive),-19.4% (inactive),4.25% (inactive),-6.69% (inactive),101% (inactive),0.01 (inactive),12% (inactive),0.82% (inactive)
CCCc1cc(C(N)=S)ccn1,96.9% (inactive),99.6% (inactive),101% (inactive),91.4% (inactive),93.1% (inactive),60.4%,190% (inactive),0.94% (inactive),97% (inactive),2% (inactive),-5.23% (inactive),7.42% (inactive),-1.93% (inactive),97.6% (inactive),-0.28 (inactive),-25% (inactive),-18.4% (inactive)
CN(C)CCCN1c2ccccc2CCc2ccccc21,99% (inactive),103% (inactive),101% (inactive),90.7% (inactive),95.3% (inactive),65.8%,1060% (inactive),12% (inactive),89.3% (inactive),-2% (inactive),2.45% (inactive),4.55% (inactive),-0.62% (inactive),99.7% (inactive),-0.2 (inactive),3% (inactive),6.11% (inactive)
CCCCNc1ccc(C(=O)OCCN(C)C)cc1,101% (inactive),109% (inactive),98.9% (inactive),103% (inactive),97.3% (inactive),63.6%,212% (inactive),5.77% (inactive),106% (inactive),-1% (inactive),-12.7% (inactive),5.38% (inactive),-3.28% (inactive),101% (inactive),-0.01 (inactive),15% (inactive),19.8% (inactive)
CC(C)Cc1ccc(C(C)C(=O)O)cc1 (stereo not drawn),105% (inactive),104% (inactive),95.7% (inactive),142% (inactive),111% (inactive),59.8%,141% (inactive),4.84% (inactive),144% (inactive),0% (inactive),-11.9% (inactive),-1.77% (inactive),0.95% (inactive),107% (inactive),-0.17 (inactive),5% (inactive),-1.05% (inactive)
S=C(c1ccc2c(c1)OCO2)N1CCCCC1,101% (inactive),104% (inactive),104% (inactive),105% (inactive),106% (inactive),62.6%,176% (inactive),-9.13% (inactive),91% (inactive),-2% (inactive),-5.76% (inactive),34.2% (inactive),-2.91% (inactive),99.8% (inactive),0.19 (inactive),12% (inactive),-10.4% (inactive)
CC(C)(C)OC(=O)COc1cc(OCC(=O)OC(C)(C)C)c2c(=O)cc(-c3ccccc3)oc2c1,105% (inactive),107% (inactive),102% (inactive),105% (inactive),100% (inactive),60.3%,77.9% (inactive),-29.2% (inactive),94.8% (inactive),1% (inactive),-17% (inactive),-7.67% (inactive),2.77% (inactive),105% (inactive),-0.07 (inactive),35% (inactive),-4.57% (inactive)
COc1ccc(-c2nc(NC(C)=O)sc2-c2ccc(OC)cc2)cc1,104% (inactive),101% (inactive),99.7% (inactive),92.6% (inactive),90.9% (inactive),65.9%,232% (inactive),-2.43% (inactive),104% (inactive),2% (inactive),-22.1% (inactive),-11.5% (inactive),0.09% (inactive),102% (inactive),-0.29 (inactive),0% (inactive),14.4% (inactive)
CCOc1ccc(C(NC(C)=O)c2ccc(OC)c(OC)c2)cc1 (stereo not drawn),99.8% (inactive),104% (inactive),99.3% (inactive),101% (inactive),100% (inactive),58.9%,28% (inactive),-20.4% (inactive),107% (inactive),5% (inactive),-0.66% (inactive),-21.1% (inactive),-0.46% (inactive),99.2% (inactive),-0.63 (inactive),8% (inactive),0% (inactive)
